According to PubChem BioAssay AID1159580 (chemical genetic matrix, 2015):
Out of some 5,500 compounds screened, about 2,000 (36%) were called active. Roughly 18% stayed inconclusive and do not appear here. No stated cut-off is given here; in the data, active means normalized growth mostly below about 0.91 (no sharp cut-off); inconclusive means no clear call, values can overlap the other calls; inactive means mostly above about 0.92. Some of the results follow.

Experiment: chemical genetic growth profiling, strain panel (AID 1159580);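 further: tested at 20 µM; growth read once vehicle control cultures reached saturation at 30 °C; 1 = growth at the plate median or of vehicle wells; lower values mean less growth of the strain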
Settings: growth OD
[1] = S. cerevisiae deletion strains, locus YAL013W, strain DEP1, active compounds read low
[2] = S. cerevisiae deletion strains, locus YAL040C, strain CLN3, active compounds read low
[3] = S. cerevisiae deletion strains, locus YDR363W, strain ESC2, active compounds read low
[4] = S. cerevisiae deletion strains, locus YER002W, strain NOP16, active compounds read low
[5] = S. cerevisiae deletion strains, locus YJR075W, strain HOC1, active compounds read low
[6] = S. cerevisiae deletion strains, locus YMR263W, strain SAP30, active compounds read low
[7] = S. cerevisiae deletion strains, locus YNL175C, strain NOP13, active compounds read low
[8] = S. cerevisiae deletion strains, locus YNL197C, strain WHI3, active compounds read low
[9] = S. cerevisiae deletion strains, locus YNL224C, strain SQS1, active compounds read low
[10] = S. cerevisiae deletion strains, locus YOR083W, strain WHI5 (second series), active compounds read low
[11] = S. cerevisiae deletion strains, locus YPL055C, strain LGE1, active compounds read low
[12] = S. cerevisiae deletion strains, locus YPL241C, strain CIN2, active compounds read low
[13] = S. cerevisiae deletion strains, locus YGR078C, strain PAC10, active compounds read low
[14] = S. cerevisiae deletion strains, locus YNL153C, strain GIM3, active compounds read low
[15] = S. cerevisiae deletion strains, locus YNL322C, strain KRE1, active compounds read low
[16] = S. cerevisiae deletion strains, locus YBR229C, strain ROT2, active compounds read low
[17] = S. cerevisiae deletion strains, locus YDL101C, strain DUN1, active compounds read low
[18] = S. cerevisiae deletion strains, locus YDL134C, strain PPH21, active compounds read low
[19] = S. cerevisiae deletion strains, locus YDR150W, strain NUM1, active compounds read low
[20] = S. cerevisiae deletion strains, locus YEL061C, strain CIN8, active compounds read low
[21] = S. cerevisiae deletion strains, locus YHR030C, strain SLT2, active compounds read low
[22] = S. cerevisiae deletion strains, locus YHR087W, strain rtc3, active compounds read low
[23] = S. cerevisiae deletion strains, locus YJR043C, strain POL32, active compounds read low
[24] = S. cerevisiae deletion strains, locus YLR039C, strain RIC1, active compounds read low
[25] = S. cerevisiae deletion strains, locus YLR058C, strain SHM2 (second series), active compounds read low
[26] = S. cerevisiae deletion strains, locus YLR085C, strain ARP6, active compounds read low
[27] = S. cerevisiae deletion strains, locus YLR262C, strain YPT6, active compounds read low
[28] = S. cerevisiae deletion strains, locus YML094W, strain GIM5, active compounds read low
[29] = S. cerevisiae deletion strains, locus YMR219W, strain ESC1, active compounds read low
[30] = S. cerevisiae deletion strains, locus YMR307W, strain GAS1, active compounds read low
[31] = S. cerevisiae deletion strains, locus YNL298W, strain CLA4 (second series), active compounds read low
[32] = S. cerevisiae deletion strains, locus YNR030W, strain Alg12, active compounds read low
[33] = S. cerevisiae deletion strains, locus YOL006C, strain TOP1, active compounds read low
[34] = S. cerevisiae deletion strains, locus YPR135W, strain CTF4, active compounds read low

Measured: normalized growth

CCCCCCCCCCCCCCCCOCC(COCC(F)(F)F)OP(=O)(O)OCO (stereo unspecified)
active: S. cerevisiae deletion strains, locus YGR229C, strain SMI1, active compounds read low 0.767 | [11] 0.881
inactive: [1] 0.947 | [2] 1 | S. cerevisiae deletion strains, locus YCL061C, strain MRC1 (second series), active compounds read low 0.987 | [3] 0.968 | [4] 0.995 | [5] 1.03 | [6] 1.02 | [7] 0.995 | [8] 1 | [9] 0.964 | [10] 0.988 | [12] 0.988

O=C(Cc1ccc(Cl)c(Cl)c1)OCCN1CCCC1
inactive: [2] 1.02 | [3] 1.02 | [4] 0.997 | [13] 0.994 | [14] 0.999 | [7] 1.02 | [8] 1 | [9] 1.01 | [15] 0.99 | [10] 1.03

Cc1ccc(=O)n(Cc2ccc(Cl)c(Cl)c2)n1
inactive: [1] 0.989 | [16] 1.01 | [17] 0.958 | [18] 0.989 | [19] 0.968 | [20] 1 | [13] 0.977 | [21] 0.892 | [22] 1.01 | [23] 0.966 | [5] 0.986 | S. cerevisiae deletion strains, locus YKL190W, strain CNB1, active compounds read low 0.988 | [24] 0.921 | [25] 0.986 | [26] 0.938 | [27] 0.913 | [28] 0.974 | [29] 0.992 | [6] 0.99 | [30] 1.06 | [14] 0.949 | [31] 0.954 | [15] 0.988 | [32] 0.988 | [33] 0.899 | [11] 1.03 | [12] 0.985 | [34] 0.918

O=C1CCCN1c1ccc(Cl)c(Cl)c1
inactive: [1] 0.987 | [16] 0.977 | [17] 0.939 | [18] 0.969 | [19] 0.968 | [20] 0.933 | [13] 0.976 | [21] 0.8 | [22] 0.989 | [23] 0.97 | [5] 0.983 | [24] 0.916 | [25] 0.988 | [26] 0.894 | [27] 0.949 | [29] 0.988 | [6] 0.984 | [30] 0.9 | S. cerevisiae deletion strains, locus YNL128W, strain TEP1, active compounds read low 0.94 | [14] 0.95 | [31] 0.911 | [15] 0.974 | [32] 0.96 | [33] 0.748 | [11] 0.889 | [34] 0.913 | S. cerevisiae strains, strain wild type, active compounds read low 0.978
active: [28] 0.853 | [12] 0.847
